From PMC7862700, “An all-to-all approach to the identification of sequence-specific readers for epigenetic DNA modifications on cytosine”

Legend:
Experiment in all cases: DAPPL (digital affinity profiling via proximity ligation, sequencing); 10 mM Tris-HCl pH 7.5, 50 mM NaCl, 1 mM DTT, 4% glycerol, room temperature, 30 min; GST-TFs on glutathione beads, 16-mer random dsDNA library, 0.1% formaldehyde crosslink after washing; high values mean tight binding
FLI1 = target: T1, FLI1 (Homo sapiens, UniProt Q01543 1-452); conditions: protein: recombinant; tags: N-terminal GST; dsDNA, one strand shown
T1 sequence: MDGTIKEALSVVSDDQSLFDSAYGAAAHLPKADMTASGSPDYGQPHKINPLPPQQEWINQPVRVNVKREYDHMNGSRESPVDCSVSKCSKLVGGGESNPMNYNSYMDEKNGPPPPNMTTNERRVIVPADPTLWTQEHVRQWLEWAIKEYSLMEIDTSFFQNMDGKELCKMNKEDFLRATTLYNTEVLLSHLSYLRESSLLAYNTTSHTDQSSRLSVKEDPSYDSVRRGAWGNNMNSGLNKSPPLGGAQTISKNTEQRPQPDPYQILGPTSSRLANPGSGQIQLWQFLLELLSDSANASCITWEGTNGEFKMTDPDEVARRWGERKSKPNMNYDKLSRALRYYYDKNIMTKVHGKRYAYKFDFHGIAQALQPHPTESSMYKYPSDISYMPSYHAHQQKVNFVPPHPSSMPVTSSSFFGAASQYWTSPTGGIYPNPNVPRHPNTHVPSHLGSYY
Outline: (§1)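 A tag-only sample was pooled with DNA-barcoded human transcription factors that had been expressed in yeast as GST fusions and captured on glutathione beads. The pools were incubated for 30 min at room temperature with 200 nmole of a random double-stranded 16-mer DNA library in Tris/NaCl/DTT/glycerol buffer, then washed, crosslinked with 0.1% formaldehyde, proximity-ligated (BsaI/T4 ligase, 1 h, 37 °C), PCR-amplified and sequenced on an Illumina NextSeq500. Binding signal is each hexamer's read frequency for a factor divided by its frequency for the tag-only sample.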

ELK1 = target: T2, ELK1 (Homo sapiens, UniProt P19419 1-428); conditions: protein: recombinant; tags: N-terminal GST; dsDNA, one strand shown
T2 sequence: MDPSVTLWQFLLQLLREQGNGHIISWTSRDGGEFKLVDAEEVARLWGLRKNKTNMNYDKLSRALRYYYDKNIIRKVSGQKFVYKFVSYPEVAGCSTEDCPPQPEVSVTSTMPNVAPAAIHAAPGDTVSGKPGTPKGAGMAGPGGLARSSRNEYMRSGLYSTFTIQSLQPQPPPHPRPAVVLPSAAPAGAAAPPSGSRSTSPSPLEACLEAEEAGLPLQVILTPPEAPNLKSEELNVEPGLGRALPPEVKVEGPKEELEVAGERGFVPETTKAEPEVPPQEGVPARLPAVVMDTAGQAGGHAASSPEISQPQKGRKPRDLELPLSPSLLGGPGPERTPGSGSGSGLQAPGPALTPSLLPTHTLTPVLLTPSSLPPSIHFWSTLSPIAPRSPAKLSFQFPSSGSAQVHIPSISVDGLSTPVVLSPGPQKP
Outline: as §1

GABPA = target: T3, GABPA (Homo sapiens, UniProt Q06546 1-454); conditions: protein: recombinant; tags: N-terminal GST; dsDNA, one strand shown
T3 sequence: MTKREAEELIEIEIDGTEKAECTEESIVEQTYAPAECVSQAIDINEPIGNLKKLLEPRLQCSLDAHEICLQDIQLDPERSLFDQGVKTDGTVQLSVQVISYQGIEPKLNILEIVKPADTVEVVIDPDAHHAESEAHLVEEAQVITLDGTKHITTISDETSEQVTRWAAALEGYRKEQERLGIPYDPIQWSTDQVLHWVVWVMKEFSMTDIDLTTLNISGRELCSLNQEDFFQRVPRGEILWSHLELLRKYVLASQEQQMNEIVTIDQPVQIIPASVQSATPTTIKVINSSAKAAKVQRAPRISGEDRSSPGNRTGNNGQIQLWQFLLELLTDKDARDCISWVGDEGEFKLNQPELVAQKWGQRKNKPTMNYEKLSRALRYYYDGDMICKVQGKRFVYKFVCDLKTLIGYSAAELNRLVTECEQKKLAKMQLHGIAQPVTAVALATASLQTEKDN
Outline: as §1

ERG = target: T4, ERG (Homo sapiens, UniProt P11308 1-479); conditions: protein: recombinant; tags: N-terminal GST; dsDNA, one strand shown
T4 sequence: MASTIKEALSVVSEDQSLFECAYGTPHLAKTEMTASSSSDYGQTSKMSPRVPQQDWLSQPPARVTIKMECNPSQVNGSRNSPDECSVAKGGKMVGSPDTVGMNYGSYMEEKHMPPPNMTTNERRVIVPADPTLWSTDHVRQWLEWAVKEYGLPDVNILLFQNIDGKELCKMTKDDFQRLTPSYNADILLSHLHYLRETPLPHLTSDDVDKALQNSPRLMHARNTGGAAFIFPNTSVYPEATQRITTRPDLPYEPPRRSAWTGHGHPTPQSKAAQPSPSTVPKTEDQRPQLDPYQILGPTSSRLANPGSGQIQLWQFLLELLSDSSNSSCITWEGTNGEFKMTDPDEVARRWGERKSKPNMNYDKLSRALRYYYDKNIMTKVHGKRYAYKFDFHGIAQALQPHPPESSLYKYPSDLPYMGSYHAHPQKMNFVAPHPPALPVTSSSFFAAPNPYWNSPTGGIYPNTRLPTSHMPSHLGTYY
Outline: as §1

ELF1 = ELF1 (Homo sapiens, UniProt P32519 1-619); conditions: protein: recombinant; tags: N-terminal GST; dsDNA, one strand shown
Sequence of ELF1 (P32519 whole entry): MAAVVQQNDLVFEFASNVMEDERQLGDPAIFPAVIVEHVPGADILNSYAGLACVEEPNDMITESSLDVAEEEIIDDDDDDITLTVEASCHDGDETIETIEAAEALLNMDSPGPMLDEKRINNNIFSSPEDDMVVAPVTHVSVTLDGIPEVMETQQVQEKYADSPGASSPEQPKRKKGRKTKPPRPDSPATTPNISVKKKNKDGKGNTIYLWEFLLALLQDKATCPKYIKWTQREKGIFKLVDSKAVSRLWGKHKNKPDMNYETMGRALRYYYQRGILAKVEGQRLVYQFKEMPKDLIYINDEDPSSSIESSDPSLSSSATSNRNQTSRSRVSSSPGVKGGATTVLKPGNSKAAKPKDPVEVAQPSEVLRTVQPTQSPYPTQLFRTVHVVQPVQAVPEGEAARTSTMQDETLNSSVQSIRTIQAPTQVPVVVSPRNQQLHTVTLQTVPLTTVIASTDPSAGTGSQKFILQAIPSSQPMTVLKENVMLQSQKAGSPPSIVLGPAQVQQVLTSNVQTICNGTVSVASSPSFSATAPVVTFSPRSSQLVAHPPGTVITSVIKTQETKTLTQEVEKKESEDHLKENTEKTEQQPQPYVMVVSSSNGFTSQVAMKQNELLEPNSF
Outline: as §1

EHF = target: T5, EHF (Homo sapiens, UniProt Q9NZC4 1-300); conditions: protein: recombinant; tags: N-terminal GST; dsDNA, one strand shown
T5 sequence: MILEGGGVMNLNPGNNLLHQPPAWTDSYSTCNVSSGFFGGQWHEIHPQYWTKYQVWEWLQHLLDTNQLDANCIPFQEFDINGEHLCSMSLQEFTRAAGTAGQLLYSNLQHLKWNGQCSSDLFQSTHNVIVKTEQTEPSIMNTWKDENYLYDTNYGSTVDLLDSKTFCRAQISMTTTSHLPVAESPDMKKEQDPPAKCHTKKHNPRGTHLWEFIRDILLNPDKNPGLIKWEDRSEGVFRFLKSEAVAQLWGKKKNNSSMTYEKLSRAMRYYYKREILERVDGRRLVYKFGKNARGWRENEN
Outline: as §1

SPI1 = SPI1 (Homo sapiens, UniProt P17947 1-270); conditions: protein: recombinant; tags: N-terminal GST; dsDNA, one strand shown
Outline: as §1

SPIB = SPIB (Homo sapiens, UniProt Q01892 1-262); conditions: protein: recombinant; tags: N-terminal GST; dsDNA, one strand shown
Sequence of SPIB (Q01892 whole entry): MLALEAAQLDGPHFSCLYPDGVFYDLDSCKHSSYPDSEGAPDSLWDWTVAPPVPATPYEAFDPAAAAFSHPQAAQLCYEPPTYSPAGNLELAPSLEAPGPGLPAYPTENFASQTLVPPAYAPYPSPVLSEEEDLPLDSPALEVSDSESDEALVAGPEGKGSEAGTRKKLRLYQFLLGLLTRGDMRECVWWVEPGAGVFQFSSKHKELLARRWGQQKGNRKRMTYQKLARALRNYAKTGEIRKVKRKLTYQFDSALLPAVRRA
Outline: as §1

ELK3 = target: T6, ELK3 (Homo sapiens, UniProt P41970 1-407); conditions: protein: recombinant; tags: N-terminal GST; dsDNA, one strand shown
T6 sequence: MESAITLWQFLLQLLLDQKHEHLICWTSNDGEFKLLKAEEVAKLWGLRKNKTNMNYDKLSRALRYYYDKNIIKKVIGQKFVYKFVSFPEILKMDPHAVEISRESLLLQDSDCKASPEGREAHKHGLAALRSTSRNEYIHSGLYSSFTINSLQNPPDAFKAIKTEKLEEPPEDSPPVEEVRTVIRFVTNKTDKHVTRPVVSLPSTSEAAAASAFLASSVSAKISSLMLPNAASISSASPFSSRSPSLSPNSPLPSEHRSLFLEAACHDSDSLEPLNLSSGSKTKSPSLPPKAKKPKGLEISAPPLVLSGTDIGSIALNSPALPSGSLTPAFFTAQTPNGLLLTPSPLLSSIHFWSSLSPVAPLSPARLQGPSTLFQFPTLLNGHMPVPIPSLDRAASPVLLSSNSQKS
Outline: as §1

FEV = target: T7, FEV (Homo sapiens, UniProt Q99581 1-238); conditions: protein: recombinant; tags: N-terminal GST; dsDNA, one strand shown
T7 sequence: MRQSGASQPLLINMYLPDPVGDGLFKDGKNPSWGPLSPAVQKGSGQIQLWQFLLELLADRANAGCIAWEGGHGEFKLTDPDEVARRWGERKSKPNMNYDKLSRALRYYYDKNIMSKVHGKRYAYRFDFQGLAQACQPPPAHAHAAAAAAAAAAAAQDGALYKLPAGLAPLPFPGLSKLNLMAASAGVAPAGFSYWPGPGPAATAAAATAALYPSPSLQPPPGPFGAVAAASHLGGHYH
Outline: as §1

ETV5 = ETV5 (Homo sapiens, UniProt P41161 1-510); conditions: protein: recombinant; tags: N-terminal GST; dsDNA, one strand shown
Sequence of ETV5 (P41161 whole entry): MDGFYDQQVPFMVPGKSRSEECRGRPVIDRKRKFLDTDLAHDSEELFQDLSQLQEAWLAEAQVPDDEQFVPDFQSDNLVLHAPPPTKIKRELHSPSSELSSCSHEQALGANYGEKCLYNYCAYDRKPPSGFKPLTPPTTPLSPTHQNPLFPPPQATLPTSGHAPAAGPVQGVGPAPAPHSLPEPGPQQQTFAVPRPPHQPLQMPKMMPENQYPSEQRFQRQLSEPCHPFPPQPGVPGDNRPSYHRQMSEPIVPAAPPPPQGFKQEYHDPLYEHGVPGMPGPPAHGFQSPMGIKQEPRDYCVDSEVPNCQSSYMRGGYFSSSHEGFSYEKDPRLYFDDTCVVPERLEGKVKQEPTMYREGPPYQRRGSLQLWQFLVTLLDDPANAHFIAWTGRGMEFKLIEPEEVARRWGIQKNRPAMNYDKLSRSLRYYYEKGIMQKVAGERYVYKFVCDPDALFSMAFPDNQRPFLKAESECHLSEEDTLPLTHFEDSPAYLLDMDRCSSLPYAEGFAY
Outline: as §1

HSF1 = HSF1 (Homo sapiens, UniProt Q00613 1-529); conditions: protein: recombinant; tags: N-terminal GST; chain copies: 3; dsDNA, one strand shown
Sequence of HSF1 (Q00613 whole entry): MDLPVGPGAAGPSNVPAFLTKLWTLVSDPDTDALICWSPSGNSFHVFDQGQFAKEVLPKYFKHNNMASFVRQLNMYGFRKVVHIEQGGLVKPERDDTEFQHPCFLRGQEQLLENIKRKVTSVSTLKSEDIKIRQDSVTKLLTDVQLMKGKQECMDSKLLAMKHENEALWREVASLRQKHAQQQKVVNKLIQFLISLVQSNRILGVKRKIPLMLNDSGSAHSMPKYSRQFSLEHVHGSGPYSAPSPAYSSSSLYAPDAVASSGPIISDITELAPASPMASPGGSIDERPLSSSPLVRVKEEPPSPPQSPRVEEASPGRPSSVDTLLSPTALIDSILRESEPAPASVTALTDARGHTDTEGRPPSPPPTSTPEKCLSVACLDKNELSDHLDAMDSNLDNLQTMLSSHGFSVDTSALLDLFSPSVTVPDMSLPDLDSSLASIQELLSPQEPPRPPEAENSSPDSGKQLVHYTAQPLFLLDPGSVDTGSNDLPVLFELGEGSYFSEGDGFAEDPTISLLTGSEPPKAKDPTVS
Outline: as §1

SPIC = target: T8, SPIC (Homo sapiens, UniProt Q8N5J4 1-248); conditions: protein: recombinant; tags: N-terminal GST; dsDNA, one strand shown
T8 sequence: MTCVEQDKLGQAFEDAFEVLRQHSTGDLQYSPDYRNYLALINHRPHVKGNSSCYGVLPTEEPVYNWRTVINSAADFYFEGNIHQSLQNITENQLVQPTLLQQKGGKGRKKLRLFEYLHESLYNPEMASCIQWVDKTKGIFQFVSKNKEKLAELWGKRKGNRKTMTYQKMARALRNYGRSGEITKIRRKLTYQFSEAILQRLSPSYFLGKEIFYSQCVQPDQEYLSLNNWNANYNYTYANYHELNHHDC
Outline: as §1

ELF4 = ELF4 (Homo sapiens, UniProt Q99607 1-663); conditions: protein: recombinant; tags: N-terminal GST; dsDNA, one strand shown
Sequence of ELF4 (Q99607 whole entry): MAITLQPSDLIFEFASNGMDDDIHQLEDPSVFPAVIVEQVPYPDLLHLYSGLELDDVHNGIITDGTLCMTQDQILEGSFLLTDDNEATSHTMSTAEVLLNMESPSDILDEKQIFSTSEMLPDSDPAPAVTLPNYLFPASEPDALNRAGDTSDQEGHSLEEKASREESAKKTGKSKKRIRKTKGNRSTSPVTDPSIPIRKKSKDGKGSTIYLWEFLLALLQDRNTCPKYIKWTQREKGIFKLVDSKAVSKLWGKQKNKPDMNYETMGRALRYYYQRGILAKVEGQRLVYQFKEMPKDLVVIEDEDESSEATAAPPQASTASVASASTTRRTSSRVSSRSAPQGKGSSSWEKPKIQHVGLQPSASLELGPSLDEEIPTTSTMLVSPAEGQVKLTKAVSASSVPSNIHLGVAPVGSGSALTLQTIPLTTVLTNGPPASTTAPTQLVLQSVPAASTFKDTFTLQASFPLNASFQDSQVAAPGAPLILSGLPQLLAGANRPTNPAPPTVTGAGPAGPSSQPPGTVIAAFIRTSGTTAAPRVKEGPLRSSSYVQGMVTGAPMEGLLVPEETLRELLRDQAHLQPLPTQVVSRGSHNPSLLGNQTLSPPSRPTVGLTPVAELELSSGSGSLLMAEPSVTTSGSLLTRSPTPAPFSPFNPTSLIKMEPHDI
Outline: as §1

ELK4 = target: T9, ELK4 (Homo sapiens, UniProt P28324-2 1-405); conditions: protein: recombinant; tags: N-terminal GST; dsDNA, one strand shown
T9 sequence: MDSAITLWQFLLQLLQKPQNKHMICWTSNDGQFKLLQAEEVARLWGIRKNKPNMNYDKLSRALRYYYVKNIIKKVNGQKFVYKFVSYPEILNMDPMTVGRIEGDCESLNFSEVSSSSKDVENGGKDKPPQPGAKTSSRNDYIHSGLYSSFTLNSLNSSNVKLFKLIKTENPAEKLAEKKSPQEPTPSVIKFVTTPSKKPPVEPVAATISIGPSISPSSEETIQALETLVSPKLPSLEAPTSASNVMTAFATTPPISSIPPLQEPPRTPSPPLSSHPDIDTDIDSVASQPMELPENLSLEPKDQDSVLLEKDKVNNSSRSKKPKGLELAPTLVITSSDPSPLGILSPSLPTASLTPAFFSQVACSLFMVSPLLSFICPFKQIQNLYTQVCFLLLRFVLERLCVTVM
Outline: as §1

ETV2 = target: T10, ETV2 (Homo sapiens, UniProt O00321 1-342); conditions: protein: recombinant; tags: N-terminal GST; dsDNA, one strand shown
T10 sequence: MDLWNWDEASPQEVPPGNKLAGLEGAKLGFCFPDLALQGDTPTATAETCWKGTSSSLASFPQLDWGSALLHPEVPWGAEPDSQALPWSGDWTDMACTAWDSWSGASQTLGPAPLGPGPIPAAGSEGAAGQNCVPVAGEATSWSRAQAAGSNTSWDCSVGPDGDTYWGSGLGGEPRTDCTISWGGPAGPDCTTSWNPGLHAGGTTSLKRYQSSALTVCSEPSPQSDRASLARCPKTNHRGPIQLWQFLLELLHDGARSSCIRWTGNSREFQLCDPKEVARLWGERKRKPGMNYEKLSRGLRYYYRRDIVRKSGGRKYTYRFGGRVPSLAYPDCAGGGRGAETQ
Outline: as §1

ELF3 = target: T11, ELF3 (Homo sapiens, UniProt P78545 1-371); conditions: protein: recombinant; tags: N-terminal GST; dsDNA, one strand shown
T11 sequence: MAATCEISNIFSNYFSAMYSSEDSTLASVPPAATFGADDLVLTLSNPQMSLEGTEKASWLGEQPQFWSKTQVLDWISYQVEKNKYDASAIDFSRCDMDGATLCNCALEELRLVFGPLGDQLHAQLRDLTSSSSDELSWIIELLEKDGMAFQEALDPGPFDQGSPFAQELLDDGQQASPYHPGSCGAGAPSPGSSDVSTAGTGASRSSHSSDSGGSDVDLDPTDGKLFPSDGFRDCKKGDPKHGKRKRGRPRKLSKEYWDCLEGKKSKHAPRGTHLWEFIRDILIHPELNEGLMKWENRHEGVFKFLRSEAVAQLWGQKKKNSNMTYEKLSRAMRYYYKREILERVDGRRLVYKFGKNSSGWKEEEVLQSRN
Outline: as §1

CRX = CRX (Homo sapiens, UniProt O43186 1-299); conditions: protein: recombinant; tags: N-terminal GST; dsDNA, one strand shown
Sequence of CRX (O43186 whole entry): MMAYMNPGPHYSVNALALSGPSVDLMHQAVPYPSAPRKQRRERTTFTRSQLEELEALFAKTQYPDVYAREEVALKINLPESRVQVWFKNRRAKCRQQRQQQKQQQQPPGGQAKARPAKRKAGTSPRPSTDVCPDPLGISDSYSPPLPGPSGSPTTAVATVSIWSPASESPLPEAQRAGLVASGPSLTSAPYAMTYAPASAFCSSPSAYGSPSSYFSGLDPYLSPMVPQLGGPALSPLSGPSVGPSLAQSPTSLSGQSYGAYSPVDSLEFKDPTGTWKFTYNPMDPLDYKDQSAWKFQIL
Outline: as §1

ETV1 = ETV1 (Homo sapiens, UniProt P50549 1-477); conditions: protein: recombinant; tags: N-terminal GST; dsDNA, one strand shown
Sequence of ETV1 (P50549 whole entry): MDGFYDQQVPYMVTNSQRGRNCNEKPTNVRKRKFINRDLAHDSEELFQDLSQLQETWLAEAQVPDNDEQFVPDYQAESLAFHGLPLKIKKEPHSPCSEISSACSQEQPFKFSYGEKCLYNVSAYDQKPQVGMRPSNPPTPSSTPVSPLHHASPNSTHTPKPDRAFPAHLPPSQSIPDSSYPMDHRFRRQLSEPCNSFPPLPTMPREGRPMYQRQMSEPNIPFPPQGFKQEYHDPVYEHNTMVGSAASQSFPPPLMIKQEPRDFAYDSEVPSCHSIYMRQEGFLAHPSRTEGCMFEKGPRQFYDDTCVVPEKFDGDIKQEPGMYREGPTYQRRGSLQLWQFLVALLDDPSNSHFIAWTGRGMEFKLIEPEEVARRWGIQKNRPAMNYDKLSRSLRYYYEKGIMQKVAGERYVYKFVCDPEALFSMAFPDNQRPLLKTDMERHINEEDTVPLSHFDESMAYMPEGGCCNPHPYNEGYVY
Outline: as §1

GGTCTT
binding signal (FLI1): 1.14 fold enrichment (6-mer frequency, TF over GST control)
binding signal (ELK1): 1.11 fold enrichment (6-mer frequency, TF over GST control)
binding signal (GABPA): 1.14 fold enrichment (6-mer frequency, TF over GST control)
binding signal (ERG): 1.09 fold enrichment (6-mer frequency, TF over GST control)
binding signal (ELF1): 1.19 fold enrichment (6-mer frequency, TF over GST control)
binding signal (EHF): 1.1 fold enrichment (6-mer frequency, TF over GST control)
binding signal (SPI1): 1.18 fold enrichment (6-mer frequency, TF over GST control)
binding signal (SPIB): 1.23 fold enrichment (6-mer frequency, TF over GST control)
binding signal (ELK3): 1.15 fold enrichment (6-mer frequency, TF over GST control)
binding signal (FEV): 1.07 fold enrichment (6-mer frequency, TF over GST control)
binding signal (ETV5): 1.14 fold enrichment (6-mer frequency, TF over GST control)
binding signal (HSF1): 1.05 fold enrichment (6-mer frequency, TF over GST control)
binding signal (SPIC): 1.02 fold enrichment (6-mer frequency, TF over GST control)
binding signal (ELF4): 1.15 fold enrichment (6-mer frequency, TF over GST control)
binding signal (ELK4): 1.11 fold enrichment (6-mer frequency, TF over GST control)
binding signal (ETV2): 1.08 fold enrichment (6-mer frequency, TF over GST control)
binding signal (ELF3): 1.04 fold enrichment (6-mer frequency, TF over GST control)
binding signal (CRX): 1.15 fold enrichment (6-mer frequency, TF over GST control)
binding signal (ETV1): 1.11 fold enrichment (6-mer frequency, TF over GST control)
